# Data from article PMC5540273 (PLoS ONE, 2017).
# What was measured:
# [1] = system: FLT4
# [2] = system: FRK
# [3] = system: FYN
# [4] = system: GRK1
# [5] = system: T1, GRK3
# T1 construct: gene ADRBK2
# [6] = system: T2, HASPIN
# T2 construct: gene GSG2
# [7] = system: HIPK2
# 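Also: kd values determined as follow-up on hits from a single-replicate KINOMEscan panel screen.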
smiles,measurement,setting,value
COc1cccc(-c2cc(-c3c[nH]nc3-c3ccccn3)ccn2)c1 [GW680338],Kd,[1],> 10 µM
O=C(O)COc1ncnc2cc(-c3ccc4[nH]ncc4c3)sc12,Kd,[2],> 10 µM
same,Kd,[3],> 10 µM
CC(=O)Nc1nc2cnc(Nc3cc(NC(=O)c4cccc(CCC#N)c4)ccc3C)nc2s1,Kd,[2],> 10 µM
CC(C)(C)c1ccc(C(=O)Nc2cn3cc(Cl)ccc3n2)cc1,Kd,[3],> 10 µM
CCCc1ccc(S(=O)(=O)NC2CCN(c3ccnc(Nc4ccc(F)cc4)n3)C2)cc1 (stereo not drawn) [GSK1379715],Kd,[4],> 10 µM
Clc1cc(Cl)cc(Nc2ccnc(Nc3cc(Cl)cc(Cl)c3)n2)c1 [GSK175726],Kd,[4],> 10 µM
Cc1ccc(NC(=O)Nc2cc(C(C)(C)C)nn2-c2ccccc2)cc1 [GSK1014915],Kd,[5],> 10 µM
O=C(Nc1ccc2c(c1)OCO2)NC1CCN(c2ccnc(Nc3ccc(F)cc3)n2)C1 (stereo not drawn) [GSK1379724],Kd,[5],> 10 µM
O=C1NC(=O)C(N2CCc3ccccc32)=C1c1ccccc1Cl [SB-373598],Kd,[6],> 10 µM
Cc1csc(-c2nc(Nc3ccncc3)c3ccccc3n2)n1 [GW869640],Kd,[6],0.077 µM
Cc1nnc(-c2ccc3occ(-c4ccc(S(C)=O)cc4)c3c2)[nH]1 (stereo not drawn),Kd,[7],0.32 µM
